Assay outcomes (PubChem)
POLB inh = qHTS Assay for Inhibitors of DNA Polymerase Beta | AID 485314, 2010 | Pol beta primer extension/strand displacement, fluorescence kinetic | 340,000 tested, 1.3% active | Potency, µM (series often up to 114 µM), usual class: inhibitors
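Human Pol beta at 10 nM; strand-displacement substrate 50 nM final. Compound exposure 15 min at room temperature before start, reaction 10 min at room temperature.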
POLI inh = qHTS for Inhibitors of Polymerase Iota; Potency, µM (series often up to 115 µM), usual class: inhibitors; 390,000 tested, 1% active; Pol iota fluorescent replication assay, 10 min; DNA polymerase iota (Homo sapiens), Q9UNA4
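Pol iota at 10 nM preincubated 15 min with compounds at room temperature; reaction started with fluorescent substrate, 50 nM final. Fluorescence read kinetically at 0 and 10 min; buffer-only wells as negative control.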
KAT2A inh = qHTS Assay for Inhibitors of GCN5L2 | GCN5L2 HAT assay, ThioGlo1 CoA-SH fluorescence | AID 504327, 2011 | Histone acetyltransferase KAT2A (Homo sapiens), Q92830 | Potency, µM (highest dose often 58.9 µM), usual class: inhibitors | 390,000 tested, 0.21% active
Target sequence (Q92830 whole entry, looked up): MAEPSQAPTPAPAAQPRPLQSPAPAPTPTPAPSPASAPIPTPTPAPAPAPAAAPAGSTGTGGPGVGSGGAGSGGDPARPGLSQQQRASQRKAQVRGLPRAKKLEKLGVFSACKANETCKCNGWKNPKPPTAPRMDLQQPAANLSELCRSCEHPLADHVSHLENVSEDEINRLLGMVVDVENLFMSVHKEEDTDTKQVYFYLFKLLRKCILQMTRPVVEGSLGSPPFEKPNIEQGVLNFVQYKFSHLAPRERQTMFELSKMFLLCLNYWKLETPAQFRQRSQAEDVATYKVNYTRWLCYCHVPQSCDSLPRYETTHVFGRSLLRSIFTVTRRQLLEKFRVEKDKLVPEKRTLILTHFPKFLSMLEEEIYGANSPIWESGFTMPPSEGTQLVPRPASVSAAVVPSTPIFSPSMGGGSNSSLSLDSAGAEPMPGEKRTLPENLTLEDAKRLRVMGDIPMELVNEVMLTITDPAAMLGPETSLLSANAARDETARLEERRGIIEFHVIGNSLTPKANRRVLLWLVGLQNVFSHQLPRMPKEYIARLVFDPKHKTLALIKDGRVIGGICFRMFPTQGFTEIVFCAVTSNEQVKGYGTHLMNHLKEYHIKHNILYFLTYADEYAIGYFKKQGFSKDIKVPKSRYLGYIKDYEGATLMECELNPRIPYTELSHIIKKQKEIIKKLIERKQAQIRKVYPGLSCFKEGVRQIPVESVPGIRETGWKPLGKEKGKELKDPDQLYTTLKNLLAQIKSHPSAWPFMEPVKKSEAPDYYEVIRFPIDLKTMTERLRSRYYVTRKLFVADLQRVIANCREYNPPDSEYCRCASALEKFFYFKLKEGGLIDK
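ThioGlo1-coupled HAT assay: 20nM GCN5L2, 70uM acetyl-CoA, 75uM H3(1-25) peptide, pH 7.5. Fluorescence read at 340/540nm at start and after 20 min at room temperature.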
GLS inh = qHTS for Inhibitors of Glutaminase (GLS). Glutaminase kidney isoform, mitochondrial (Homo sapiens), O94925. GLS enzymatic activity, qHTS titration. Potency, µM (highest dose often 45.5 µM), hits mostly inhibitors. 410,000 tested, 0.21% active. AID 624170, 2012
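Glutamate formation by hKGA was monitored fluorometrically using coupled glutamate oxidase, HRP and Amplex Red. Substrate was added as 1 mM L-glutamine solution; incubation was 30 min at RT after an initial read.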
POLH inh = qHTS for Inhibitors of Polymerase Eta. Potency, µM (top dose mostly 114 µM), hits mostly inhibitors. 390,000 tested, 1.2% active. recombinant Pol eta, fluorescent DNA replication assay. DNA polymerase eta (Homo sapiens), Q9Y253
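Pol eta at 10 nM preincubated with compounds 15 min at room temperature; reaction started with fluorescent substrate (50 nM final) and read kinetically at 0 and 10 min.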
POLK inh = qHTS for Inhibitors of Polymerase Kappa | purified Pol kappa, fluorescent DNA synthesis assay, 10 min | DNA polymerase kappa (Homo sapiens), Q9UBT6 | Potency, µM (titrated, usually from 107 µM), most hits filed as inhibitors | 400,000 tested, 0.53% active
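Activity was followed as the change in fluorescence between reads at 0 and 10 min after starting the reaction with 50 nM substrate. Beforehand, 10 nM polymerase had been preincubated with compound for 15 min at room temperature.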
A number is an active result; . = inactive; ? = inconclusive; / = no result shown; [ ] = dose if it differs, or a comment. Rows were chosen to be rich in hits. Some 2.4% of all compounds tested hit in one or more screens of this group. Calls come from the whole dose curve; as a rule, active = well fitted inhibition curve with a large enough effect; inconclusive = small, poorly fitted or top-dose-only effect, or another doubt; inactive = no such curve, though single readings can be large or run the other way.

SMILES	POLB inh	POLI inh	KAT2A inh	GLS inh	POLH inh	POLK inh
N#CC1=C(S)N(c2ccccc2)C(c2ccc(-c3ccccc3Cl)o2)NC1=O (stereo unspecified)	.	.	.	.	44.7µM	.
C=C1C=C(C)n2ncc(C(=O)Nc3ccc(NC(C)=O)c(Cl)c3)c2N1	/	.	/	/	/	.
Cc1cccc(OCC(=O)Nc2cc(NC(=O)COc3cccc(C)c3C)cc(C(=O)O)c2)c1C	10µM	.	?	.	?	.
O=C(O)CCc1ccc(-c2ccc(Br)cc2)n1CC(=O)O	35µM	?	.	.	?	.
CCC(Sc1nnc(-c2ccc(F)cc2)c(-c2ccc(F)cc2)n1)C(=O)NC1CCCC1 (stereo unspecified)	.	.	.	?	.	.
Cc1ccc(NC(=O)CN2C(=O)CCc3cc(S(=O)(=O)N4CCOCC4)ccc32)cc1F	.	.	.	.	.	.
O=C(NCc1ccccc1Cl)c1ccc(Cn2c(=O)c3cccn3c3cccnc32)cc1	.	.	.	.	.	.
CC(C)(C)NC(=O)c1cc(F)c(F)cc1Cl	89µM	.	.	.	.	.
OCCCCCN=c1cc(-c2ccccc2)oc2ccc(Cl)cc12	35µM	.	.	.	.	.
CNC(=O)c1ccc(Nc2nnc(-c3ccc(C)c(S(=O)(=O)N4CCOCC4)c3)c3ccccc23)cc1	.	.	.	.	.	.
Cc1c(C(=O)Nc2ccc(N3CCOCC3)cc2)oc2ccccc12	.	.	.	.	.	.
CCOC(=O)c1cccc(NC(=O)CSc2cc(=O)n(C)c3ccccc23)c1	.	.	.	.	.	.
COc1ccc(OC)c(C2CC(=O)N3CN(c4ccc(C)c(Cl)c4)CSC3=C2C#N)c1 (stereo unspecified)	.	.	14µM	.	.	.
COc1ccccc1CNC(=O)C(=O)NCCC1CCCCN1S(=O)(=O)c1cccs1 (stereo unspecified)	/	.	.	.	.	89µM
CC[C@@H](C)[C@@H](CO[C@@H](Cc1ccccc1)C(=O)N[C@@H](CCS(C)(=O)=O)C(=O)OC(C)C)NC[C@@H](N)CS	/	/	.	/	/	.
CCCCN(C)CCNC(=O)c1c2c(nc3ccccc13)C(=O)N(C1CCCCC1)C2	.	?	.	.	.	.
CC(C)=CCOc1ccc(/C=C/C(=O)c2ccc(OCC=C(C)C)cc2OCC(=O)O)cc1	/	/	10µM	.	/	?
O=C(c1ccco1)N1CCN(C(=O)c2ccc(COc3ccc4c(c3)CCC4)o2)CC1	89µM	?	.	.	?	.
CCOc1ccc(C(=O)C(CN2CCOCC2)c2ccccc2)cc1 (stereo unspecified)	.	?	.	.	.	.
COc1ccccc1Cc1nc2ccccc2nc1SCC(=O)Nc1cc(Cl)ccc1OC	.	.	.	.	.	.
COc1ccc2c(c1)OC(=O)CC2c1ccc2c(c1)OCO2 (stereo unspecified)	/	/	.	/	/	.
CC(C(=O)c1ccccc1)[n+]1cccc(Cl)c1 (stereo unspecified)	/	.	/	/	/	.
NC(=O)OC[C@@H]1[C@H](NC(=O)/C(=N/OCC(=O)O)c2csc(N)n2)C(=O)N1S(=O)(=O)O	/	/	.	.	/	.[19.4 µM]
C=CCNc1nc(C(=O)OCC(=O)Nc2ccc(S(N)(=O)=O)cc2)cs1	/	28.2µM	.	.	56.2µM	.
CC1(OC(=O)C2CCCC2)C(=O)C=C2C=C(c3ccsc3)OC=C2C1=O (stereo unspecified)	35.5µM	44.7µM	.	.	31.6µM	?
SMILES	POLB inh	POLI inh	KAT2A inh	GLS inh	POLH inh	POLK inh
COc1ccc2c(C)c(CCC(=O)NCc3ccccc3Cl)c(=O)oc2c1C	.	.	.	.	.	.
Cc1ccc(-n2c(CCC(=O)O)ccc2-c2cccs2)cc1Cl	2.5µM	?	.	.	.	.
Cc1ccc(NC(=O)c2cnn3c(C(F)F)cc(-c4ccccc4)nc23)c(C)c1	?	?	.	.	.	?
COc1ccc(C(=O)NCCN(C)C)c2nc3ccccc3cc12	/	79µM	/	.	?	?
COc1cc(C(=O)OCc2cc(=O)n3nc(C(C)C)sc3n2)cc(OC)c1OC	.	.	.	.	.	.
C#CCOCCOCCOCCNc1nc(N2CCN(C(=O)CCCCCCCCCCNC(=O)[C@@H](CCC(=O)O)n3cc(CCCCCN)nn3)CC2)nc(N2CCN(C(=O)CCCCCCCCCCNC(=O)[C@H](CO)n3cc(CCCCCN)nn3)CC2)n1	/	.	.	.	.	.
CCCC(=O)Nc1ccccc1C(=O)OCc1cc(=O)n2nc(C(C)C)sc2n1	.	.	.	.	.	.
COc1ccc(NC(=O)CSc2nc(O)cc(=O)n2C)cc1	.	?	.	.	.	?
Cc1cc(C(=O)N/N=C/c2ccc(-c3ccc([N+](=O)[O-])cc3Cl)o2)n[nH]1	?	.	.	.	?	.
CCn1c2c(c(=O)n3ncc(C(=O)N4CCN(c5ccc(C(C)=O)cc5)CC4)c13)CN(Cc1ccc(OC)cc1)CC2	?	?	.	.	89µM	.
CC(=O)NC1=NN(C(C)=O)C(C)(c2ccc3ccccc3c2)S1 (stereo unspecified)	.	.	.	.	.	.
CCc1ccc(OC(=O)/C=C/c2ccco2)cc1	35µM	?	.	.	.	?
Cc1nc([N+](=O)[O-])cn1CC(O)c1ccc2c(c1)OCCO2 (stereo unspecified)	/	?	/	/	/	.
Cc1ccc(Cl)cc1NC1=C/C(=N\S(=O)(=O)c2cccs2)c2ccccc2C1=O	.	3.98µM	.[0.501 µM]	.	?	.
CC(/C=N/NC(=O)c1ccc2nc(C)[nH]c2c1)=C\c1ccccc1	28µM	.	.	.	?	.
C=C(C)C(=O)Nc1cccc(C2=NOC3(C2)C[C@@H](C(N)=O)N(C(=O)c2ccc(OC)cc2)C3)c1 (stereo partly specified)	2.82µM	7.08µM	.	?	2.82µM	14.1µM
O=C(/C=C/c1ccccc1)c1ccccc1	.	22µM	.	.	?	.
CN(C)c1ccc(/C=C/c2ccnc3c(Cl)cccc23)cc1	/	.	/	/	/	.
ClC(Cl)(Cl)c1nc2ccccc2n2nncc12	.	.	.	11µM	.	.
Cc1ccnc2cc(Cl)cc(Cl)c12	/	.	/	/	/	.
COc1ccc(OCC(=O)Nc2cccc(-c3nc4ccccc4o3)c2)cc1	?	?	.	.	.	.
O=C(N/N=C/c1ccc(Cl)cc1Cl)c1ccc2nc[nH]c2c1	16µM	.	.	.	.	.
COCCn1c(=NC(=O)c2sc3ccccc3c2Cl)sc2cc(S(N)(=O)=O)ccc21	?	.	.	.	.	.
